Laboratory results reported in the supplement of paper PMC13380429.

Test system: Vero E6 infected with SARS-CoV-2
Assay: inhibition of SARS-CoV-2 cytopathic effect; higher = more antiviral protection, active = above 15
Conditions: 48 h

Measured: inhibition of SARS-CoV-2 cytopathic effect

Nc1ccc(C(=O)O)c(O)c1 [aminosalicylate]
inactive: 1 nM -3.85% | 8.33 nM -0.82% | 100 nM -0.9% | 833.33 nM 0.11% | 10000 nM 0.97%

O=C1CN=C(c2cccc(Br)c2)c2oc3ccccc3c2N1
inactive: 1 nM -2.75% | 8.33 nM -1.3% | 100 nM -1.9% | 833.33 nM 0.38% | 10000 nM 0.75%

CC(C)[N+](C)(CCC(C(N)=O)(c1ccccc1)c1ccccc1)C(C)C [isopropamide-iodide]
inactive: 1 nM 1.15% | 8.33 nM 1.26% | 100 nM 2.29% | 833.33 nM 1.52% | 10000 nM 1.2%

COc1ccc(O)c(C(C)(C)C)c1.COc1ccc(O)cc1C(C)(C)C [butylated-hydroxyanisole]
inactive: 1 nM -2.13% | 8.33 nM -2.11% | 100 nM -2.79% | 833.33 nM 0.85% | 10000 nM -1.88%

Cc1c(Cl)cccc1S(=O)(=O)Nc1nc(NCCc2ccccc2)nc2c1CN(Cc1ccccc1)CC2
inactive: 1 nM 5.62% | 8.33 nM 1.85% | 100 nM 0.14% | 833.33 nM 0.89% | 10000 nM -1.37%

O=c1ccn([C@@H]2O[C@H](COP(=O)(O)OP(=O)(O)OP(=O)(O)O)[C@@H](O)[C@H]2O)c(=O)[nH]1
inactive: 1 nM -0.655% | 8.33 nM 1.84% | 100 nM 3.83% | 833.33 nM 2.04% | 10000 nM -0.735%

Cc1cc([N+](=O)[O-])ccc1NS(=O)(=O)c1cc(Cl)ccc1Cl
inactive: 1 nM -3.81% | 8.33 nM -2.34% | 100 nM -0.48% | 833.33 nM 0.28% | 10000 nM 2.09%

CCOC(=O)N1CCC(=C2c3ccc(Cl)cc3CCc3cccnc32)CC1 [loratadine]
inactive: 1 nM 1.77% | 8.33 nM 0.5% | 100 nM 0.11% | 833.33 nM -0.88% | 10000 nM -4.61%

Cc1cc(Cn2cnc3c2C[C@@H](C(=O)O)N(C(=O)C(c2ccccc2)c2ccccc2)C3)ccc1N(C)C
inactive: 1 nM -2.45% | 8.33 nM -1.75% | 100 nM -3.61% | 833.33 nM -1.45% | 10000 nM 0.19%

c1ccc(Cn2c(-c3ccc(OC[C@H](C4CCNCC4)n4c(-c5ccccc5)nc5ccccc54)cc3)nc3ccccc32)cc1 [deltarasin]
inactive: 1 nM -4.79% | 8.33 nM -0.65% | 100 nM -1.55% | 833.33 nM -1.93% | 10000 nM -33.6%

O=C(NC[C@H]1CN(c2ccc(N3CCOCC3=O)cc2)C(=O)O1)c1ccc(Cl)s1 [Rivaroxaban (Xarelto)]
inactive: 1 nM 1.99% | 8.33 nM 1.35% | 100 nM 3.46% | 833.33 nM 1.51% | 10000 nM 3.09%

CN1CCN(c2cccc3[nH]c(=O)oc23)CC1 [pardoprunox]
inactive: 1 nM 0.73% | 8.33 nM 1.76% | 100 nM 3.14% | 833.33 nM -2.14% | 10000 nM 1.85%

CN1CCN(C(=O)c2cc3cc(Cl)ccc3[nH]2)CC1
inactive: 1 nM -0.68% | 8.33 nM 0.59% | 100 nM -1.58% | 833.33 nM -1.48% | 10000 nM -1.13%

NS(=O)(=O)c1ccc(-n2nc(C(F)(F)F)cc2-c2ccc(Cl)cc2)cc1
inactive: 1 nM 1.27% | 8.33 nM 3.82% | 100 nM -2.22% | 833.33 nM -0.43% | 10000 nM -0.38%

Cc1ccc(-c2ncc[nH]2)cc1NC(=O)c1ccc(OCc2ccccn2)cc1
inactive: 1 nM -1.02% | 8.33 nM -0.95% | 100 nM -2.09% | 833.33 nM -4.18% | 10000 nM -4.54%

C=C1CC/C=C(\C)CC[C@@H]2[C@@H]1CC2(C)C [g-caryophyllene]
inactive: 1 nM 1.74% | 8.33 nM 2.63% | 100 nM -0.6% | 833.33 nM 1.24% | 10000 nM 1.88%

Nc1nc(F)nc2c1ncn2[C@@H]1O[C@H](COP(=O)(O)O)[C@@H](O)[C@@H]1O [fludarabine-phosphate]
inactive: 1 nM 1.37% | 8.33 nM 1.76% | 100 nM -0.32% | 833.33 nM 1.79% | 10000 nM -4.26%

CC(C)=CCC[C@](C)(O)[C@H]1CC[C@]2(C)[C@@H]1[C@H](O)C[C@@H]1[C@@]3(C)CC[C@H](O)C(C)(C)[C@@H]3[C@@H](O)C[C@]12C [hemomex-s]
inactive: 1 nM -1.07% | 8.33 nM 0.12% | 100 nM 5.17% | 833.33 nM -0.7% | 10000 nM 0.84%
